# Laboratory results as given in PubChem BioAssay (Tox21).
# Results filed as inconclusive are left out. Entries that show only a call come without a potency. Activity calls are given as the source filed them. Calls follow the shape of the dose curve; as a rule, active = well fitted inhibition curve with a large enough effect in the repeat runs; inconclusive = weak or mixed curves; inactive = no such curve, though single readings can be large or run the other way.
# Biological target: Cytochrome P450 3A4 (Homo sapiens) (UniProt P08684)
# Test: Cytochrome P450 Family 3 Subfamily A Member 4 (CYP3A4) small molecule antagonists: luciferase reporter qHTS assay (AID 1671201); also: nearly all actives have a fitted effect of over 50% in size
# Conditions: P450-Glo CYP3A4 enzyme, luciferin luminescence, 1 h; series mostly up to 115 µM
# From the text: National Center for Advancing Translational Sciences [NCATS]
# U.S. Environmental Protection Agency [EPA]
# National Institutes of Environmental Health Sciences [NIEHS]
# National Toxicology Program [NTP]
# U.S. Food and Drug Administration [FDA]
# Cytochrome P450 (CYP) enzymes are membrane-bound hemeproteins that play a key role in metabolism of drugs and xenobiotics. Evaluation of the effect of chemicals on CYP isozymes is useful to minimize the adverse drug reactions and toxicities in drug development process. Tox21 chemicals were tested for their effect on CYP enzyme activities by using P450-Glo (TM) screening systems (Promega Corporation, Madison, WI). These systems provide a luminescent method containing proluciferin substrates and are converted to luciferin products by CYP isozymes. The luciferin products formed are detected with a luciferin detection reagent, and the amount of light produced is proportional to CYP activity. P450-Glo (TM) CYP3A4 screening system (Catalog. No. V9910) was used to detect the compounds that interfere in CYP3A4 activity. The positive control compound used for CYP3A4 assay is ketoconazole (Sigma-Aldrich, St. Louis, MO).
# Tox21 Assay Protocol Summary:
# Two ul of enzyme-substrate mix was dispensed into medium binding white/solid 1536-well plates (Greiner Bio-One North America Inc., Monroe, NC) using a BioRaptr Flying Reagent Dispenser (FRD, Beckman Coulter, Brea, CA). Compounds dissolved in DMSO and positive control (ketoconazole) were transferred to the assay plates at 23 nl using a Pintool station (Wako, San Diego, CA). The assay plates were incubated at room temperature for 10 min. Then 2 ul of NADPH regeneration solution was added to each well of the assay plates using an FRD and incubated at room temperature for 1 h. The reaction was stopped by adding 4 ul of detection reagent using an FRD and after 20 min incubation at room temperature the luminescence signal was measured using a ViewLux plate reader (Perkin Elmer, Shelton, CT). Data were expressed as relative luminescence units.
# Potency is read from the fitted curve at half-maximal effect.
# Cytochrome P450 3A4 (Homo sapiens), sequence (P08684 whole entry, looked up): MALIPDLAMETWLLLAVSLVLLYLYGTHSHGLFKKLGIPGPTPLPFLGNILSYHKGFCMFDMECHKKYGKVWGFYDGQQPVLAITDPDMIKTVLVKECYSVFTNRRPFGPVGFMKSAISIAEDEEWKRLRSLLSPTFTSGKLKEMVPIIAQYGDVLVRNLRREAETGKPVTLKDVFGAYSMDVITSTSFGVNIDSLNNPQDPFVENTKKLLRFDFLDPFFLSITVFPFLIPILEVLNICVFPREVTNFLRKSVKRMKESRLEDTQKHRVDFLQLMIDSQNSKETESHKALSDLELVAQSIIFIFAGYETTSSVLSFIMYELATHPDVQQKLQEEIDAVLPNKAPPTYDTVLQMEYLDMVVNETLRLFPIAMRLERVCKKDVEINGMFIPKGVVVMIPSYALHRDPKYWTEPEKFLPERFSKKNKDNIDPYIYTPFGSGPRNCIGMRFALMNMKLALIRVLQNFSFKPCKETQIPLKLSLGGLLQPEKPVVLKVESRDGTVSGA
row,SMILES,Potency
1,OCCOCC#CCOCCO,inactive
2,CC(=O)[C@H]1[C@H](C#N)C[C@H]2[C@@H]3CC=C4C[C@@H](O)CC[C@]4(C)[C@H]3CC[C@@]21C,inactive
3,O=C1c2ccccc2C(=O)C1c1ccc(Br)cc1,inactive
4,CC1(C)O[C@@H]2C[C@H]3[C@@H]4C[C@H](F)C5=CC(=O)C=C[C@]5(C)[C@H]4[C@@H](O)C[C@]3(C)[C@]2(C(=O)CO)O1,4.9 µM (active)
5,OC1(c2ccccc2)CCNCC1,inactive
6,NC1[C@H]2CN(c3nc4c(cc3F)c(=O)c(C(=O)O)cn4-c3ccc(F)cc3F)C[C@@H]12 (stereo not given in full),inactive
7,CC(=O)Oc1ccc([N+](=O)[O-])cc1CCl,inactive
8,C[C@H]1C[C@H](O)c2ccsc2S1(=O)=O,inactive
9,FC(F)(F)c1ccccc1Cl,inactive
10,Brc1cc(Br)c(Oc2cc(Br)c(Br)cc2Br)cc1Br,inactive
11,Cc1cccc(O)c1N,36 µM (active)
12,CNC(=O)c1cnn(-c2nc(N)c3ncn([C@@H]4O[C@H](CO)[C@@H](O)[C@H]4O)c3n2)c1,inactive
13,Cc1ccco1,inactive
14,CC(=O)NC1(c2cccc(F)c2)CCN(CC[C@@]2(c3ccc(Cl)c(Cl)c3)CN(c3ccccc3)C(=O)CO2)CC1,inactive
15,O=C(CCCN1CC=C(n2c(=O)[nH]c3ccccc32)CC1)c1ccc(F)cc1,inactive
16,CC(=O)OCCN(CCOC(C)=O)c1ccc(N=Nc2ccc([N+](=O)[O-])cc2C#N)cc1,3.56 µM (active)
17,CCOC(=O)c1ccc(O)c(O)c1,inactive
18,CCC(C)(C)OC,inactive
19,CC[N+](CC)(CCNC(=O)C(=O)NCC[N+](CC)(CC)Cc1ccccc1Cl)Cc1ccccc1Cl,inactive
20,CCOC(=O)c1ccc(I)cc1,inactive

row,SMILES,Potency
1,CCC(C)COC(=O)CC(C)C (stereo not given),inactive
2,C=C(C)C(=O)OCCCCCCCCCCCCC,55.7 µM (active)
3,O=c1[nH]c2ccc(Cl)cc2o1,inactive
4,NCCNCCO,inactive
5,O=c1[nH]ncc2ccccc12,inactive
6,CC1(C)[C@H](C(=O)O)N2C(=O)C[C@H]2S1(=O)=O,inactive
7,O=C1c2ccccc2C(=O)N1CCc1noc(-c2ccc(CN3CCCCCC3)s2)n1,0.231 µM (active)
8,C=Cc1ccc(S(=O)(=O)O)cc1,inactive
9,O=c1cc(-c2ccccc2)oc2ccc3ccccc3c12,17.8 µM (active)
10,O=C1C(=O)c2ccccc2C(O)=C1C1CCC(c2ccc(Cl)cc2)CC1 (stereo not given),inactive
11,O=C1NCCN1CCO,inactive
12,Cc1ccc(C(C)(C)O)cc1,inactive
13,OC[C@H]1O[C@@H](n2cnc3c(=S)nc[nH]c32)[C@H](O)[C@@H]1O,inactive
14,CCOC(=O)c1ccc(OCCN2C[C@H](O)[C@@H](O)[C@H](O)[C@H]2CO)cc1,inactive
15,CCCCCCCCCCC(=O)O,inactive
16,O=C(Nc1cccc2c(=O)cc(-c3nn[nH]n3)oc12)c1ccc(OCCCCc2ccccc2)cc1,inactive
17,O=C(O)CCC(=O)C(=O)O,inactive
18,CCOC(C)=O,inactive
19,CCCCCCCCCI,inactive
20,C=C1C[C@@]23CC[C@H]4[C@@](C)(CCC[C@@]4(C)C(=O)O[C@@H]4O[C@H](CO)[C@@H](O)[C@H](O)[C@H]4O)[C@@H]2CC[C@]1(O[C@@H]1O[C@H](CO)[C@@H](O)[C@H](O[C@@H]2O[C@H](CO)[C@@H](O)[C@H](O)[C@H]2O)[C@H]1O[C@@H]1O[C@H](CO)[C@@H](O)[C@H](O)[C@H]1O)C3,inactive
